In PubChem BioAssay (NCI):
Where “and” joins values, the source holds several entries; their conditions need not be identical. Equal values may be shown once. This is part of a sample that, as a whole, favours compounds with a hit. Of some 83,000 tested, about 20% had one in any assay.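 Method: cells in 96-well plates; compound added at one concentration; 48 h incubation; percent growth measured; values under 10 scored active.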 Calls of active or inactive are those of the source.

Assays:
Experiment in all cases: NCI-60 one-dose screen, 48 h (100 = growth as untreated, 0 = no growth, -100 = all killed)
Details in all cases: 10 µM unless noted
DU-145 prostate = test system: DU-145 prostate
K-562 leukemia = test system: K-562 leukemia
MALME-3M melanoma = test system: MALME-3M melanoma
MDA-MB-231 breast = test system: MDA-MB-231 breast
RXF 393 renal = test system: RXF 393 renal
SF-268 CNS = test system: SF-268 CNS
SF-295 CNS = test system: SF-295 CNS
SF-539 CNS = test system: SF-539 CNS
UACC-257 melanoma = test system: UACC-257 melanoma
M14 melanoma = test system: M14 melanoma

SMILES	growth (DU-145 prostate)	growth (K-562 leukemia)	growth (MALME-3M melanoma)	growth (MDA-MB-231 breast)	growth (RXF 393 renal)	growth (SF-268 CNS)	growth (SF-295 CNS)	growth (SF-539 CNS)	growth (UACC-257 melanoma)	growth (M14 melanoma)
COc1cc(Nc2nc3ccccc3nc2NS(=O)(=O)c2ccc(NC(=O)c3ccc(C)c(OC)c3)cc2)cc(OC)c1	63.2% (inactive) and 12.9% (inactive)	63% (inactive) and 29.3% (inactive)	30.7% (inactive) and -18.6% (active)	77.2% (inactive) and 13.5% (inactive)	75.1% (inactive) and -38.8% (active)	54.8% (inactive) and 18.2% (inactive)	41.7% (inactive) and -32.8% (active)	62.7% (inactive) and -35.7% (active)	74.7% (inactive) and -18.8% (active)	64.1% (inactive) and 8.75% (active)
O=C1c2ccccc2C(=O)c2c(NCCNCCO)ccc(NCCNCCO)c21	-41.7% (active) and 24.3% (inactive) and 14% (inactive)	135% (inactive) and 24.8% (inactive) and 7.96% (active)	-15.3% (active) and 45.8% (inactive) and 46.7% (inactive)	-6.87% (active) and 11.3% (inactive) and 12.1% (inactive)	0.645% (active)	-16.6% (active) and 4.52% (active) and -6.95% (active)	-21.5% (active) and 7.17% (active)	-17% (active) and 29.6% (inactive) and 19.9% (inactive)	72.2% (inactive) and 89.1% (inactive) and 82.5% (inactive)	10.7% (inactive) and 47.4% (inactive) and 33.9% (inactive)
Cc1ccc(NCSc2ccc(Cl)cc2)cc1	93.2% (inactive) and 95.4% (inactive)	74.1% (inactive) and 80.2% (inactive)	115% (inactive) and 92.6% (inactive)	58.7% (inactive) and 59.7% (inactive)	100% (inactive) and 111% (inactive)	63.9% (inactive) and 57.2% (inactive)	85.8% (inactive)	65% (inactive) and 69.6% (inactive)	70.7% (inactive) and 86.5% (inactive)	76% (inactive) and 89% (inactive)
CC(C)N=c1cc2n(-c3ccc(Cl)cc3)c3ccccc3nc-2cc1Nc1ccc(Cl)cc1	51.4% (inactive) and 15.5% (inactive)	14.5% (inactive) and -17.3% (active)	5.85% (active) and -83.1% (active) and -46% (active)	-0.451% (active) and 26% (inactive) and 10.6% (inactive)	8.99% (active) and -11.2% (active) and 12.3% (inactive)	45.5% (inactive) and 35.7% (inactive) and 31.2% (inactive)	9.83% (active) and 19.6% (inactive) and -10.5% (active)	72.8% (inactive) and 73.3% (inactive) and 59.1% (inactive)	28.3% (inactive) and 29.6% (inactive) and 7.9% (active)	-8.29% (active) and -34.4% (active) and -56.7% (active)
Oc1ccccc1/C=N\NC(=S)N/N=C/c1ccccc1O	55% (inactive) and 44.6% (inactive)	26% (inactive)	39.6% (inactive) and 42.9% (inactive)	55% (inactive) and 44.2% (inactive)	80.7% (inactive) and 63.9% (inactive)	50% (inactive) and 37% (inactive)	22.4% (inactive) and 30.6% (inactive)	45.4% (inactive) and 23.2% (inactive)	40.3% (inactive) and 34.2% (inactive)	24.4% (inactive) and 24.5% (inactive)
CC(=O)NC(Cc1ccccc1)C(=O)Oc1ccc2ccccc2c1 (stereo not given)	107% (inactive) and 109% (inactive)	106% (inactive) and 113% (inactive)	109% (inactive)	104% (inactive) and 103% (inactive)	113% (inactive) and 115% (inactive)	100% (inactive)	113% (inactive)	91.6% (inactive) and 90% (inactive)	104% (inactive) and 116% (inactive)	109% (inactive) and 118% (inactive)
N#C/C(=C1C=C/C(=N/O)C(Br)=C/1)c1ccccc1	-13.1% (active)	9.55% (active)	67.4% (inactive)	28.1% (inactive)	17% (inactive)	18.8% (inactive)	-8.83% (active)	-26% (active)	44.1% (inactive)	31.9% (inactive)
COc1ccc(Cn2c(NCCN=C(N)N)nc(=O)n(Cc3ccc(F)cc3)c2=O)cc1	104% (inactive) and 115% (inactive)	89.6% (inactive) and 94% (inactive)	91.7% (inactive) and 91.1% (inactive)	107% (inactive) and 103% (inactive)	95.5% (inactive) and 109% (inactive)	61.8% (inactive) and 52.5% (inactive)	102% (inactive)	102% (inactive) and 89.7% (inactive)	89.4% (inactive) and 101% (inactive)	97.9% (inactive) and 100% (inactive)
CN(C)c1ccc2nc3ccc(N)cc3[n+](-c3ccccc3)c2c1	46.7% (inactive) and 2.32% (active)	9.29% (active) and 18.5% (inactive)	4.82% (active) and -9.23% (active)	51.6% (inactive) and 15.7% (inactive)	65.6% (inactive) and 73.1% (inactive)	30.3% (inactive) and 7.92% (active)	29% (inactive) and -39.8% (active)	19.8% (inactive) and -29.8% (active)	-12.2% (active) and -21% (active)	40.8% (inactive) and 15% (inactive)
CNC(=O)c1cc(Oc2ccc(NC(=O)Nc3ccc(Cl)c(C(F)(F)F)c3)cc2)ccn1	20.7% (inactive) and 13.7% (inactive)	1.27% (active) and 29.2% (inactive)	-40.2% (active) and 53% (inactive)	-34% (active) and -34.5% (active)	-35.8% (active) and -56.3% (active)	25.7% (inactive) and 7.26% (active)	10.7% (inactive) and 6.13% (active)	-33.4% (active) and 10.8% (inactive)	-26.1% (active)	-4.68% (active) and 5.32% (active)
CC(=O)c1ccccc1O	112% (inactive) and 107% (inactive) and 116% (inactive)	94.9% (inactive) and 95% (inactive) and 107% (inactive)	101% (inactive) and 95% (inactive) and 114% (inactive)	108% (inactive) and 99.3% (inactive) and 110% (inactive)	101% (inactive) and 117% (inactive) and 129% (inactive)	108% (inactive) and 99.6% (inactive) and 113% (inactive)	108% (inactive) and 101% (inactive) and 105% (inactive)	95.3% (inactive) and 103% (inactive) and 141% (inactive)	109% (inactive) and 89.4% (inactive) and 96.1% (inactive)	104% (inactive) and 98.3% (inactive) and 100% (inactive)
CC1CCCc2sc3nc(NNC(=O)c4cnccn4)n(-c4ccccc4)c(=O)c3c21 (stereo not given)	12.2% (inactive) and 12.9% (inactive)	14.2% (inactive) and 13.4% (inactive)	15.9% (inactive) and 11.2% (inactive)	28.9% (inactive) and 25.5% (inactive)	11.2% (inactive) and -15.9% (active)	14.5% (inactive) and 5.5% (active)	22.7% (inactive) and 11.3% (inactive)	6.89% (active) and 6.17% (active)	-7.57% (active) and -18.3% (active)	7.99% (active) and -2.42% (active)
Oc1c(Cl)cc(Cl)cc1Sc1cc(Cl)cc(Cl)c1O	75.6% (inactive) and 29.3% (inactive) and 94.6% (inactive)	18% (inactive) and 8.54% (active) and 41% (inactive)	10.7% (inactive) and 11.3% (inactive) and 82.2% (inactive)	84.2% (inactive) and -21.8% (active) and 79.6% (inactive)	91.3% (inactive) and 16.1% (inactive) and 87.9% (inactive)	33.2% (inactive) and 21.9% (inactive) and 72.1% (inactive)	18.6% (inactive) and 15.7% (inactive) and 75.4% (inactive)	25.8% (inactive) and 93.6% (inactive)	56% (inactive) and -16.2% (active) and 77.3% (inactive)	69.1% (inactive) and 35% (inactive) and 105% (inactive)
NC(=S)N/N=C(\c1ccc(Br)cc1)C1CC1	96.8% (inactive) and 107% (inactive)	38% (inactive) and 43.1% (inactive)	84.3% (inactive)	67.2% (inactive)	122% (inactive) and 98.1% (inactive)	97.2% (inactive) and 103% (inactive)	93.5% (inactive) and 81.8% (inactive)	99% (inactive) and 100% (inactive)	63.1% (inactive)	88% (inactive) and 84.1% (inactive)
